# Test results taken from PubChem BioAssay AID504592 (Broad Institute, 2011).
# The whole screen tested about 1,100 compounds, of which about 540 (49%) were called active. Not shown: some 5% with an inconclusive outcome. Rule as the data show it: active = inhibition above about 54%; inconclusive = no clear call, values can overlap the other calls; inactive = below that. So high a share suggests a set chosen from earlier hits. Not all results are given here.
# Assay: prion 5' UTR mRNA inhibition, cherry-pick retest (AID 504592)
# Conditions: cell-based prion protein 5' UTR reporter, plate reader; at 2.5 µM; active compounds read high
row,Compound,inhibition
1,Cc1ccc(CCC(=O)Nc2ncc(Cc3cc(Cl)ccc3Cl)s2)o1,89.3% (active)
2,CC12CCC3C(CCC4CC(=O)CCC43C)C1CC(=NO)C2=O (stereo unspecified),0.372% (inactive)
3,CC(C)(C)c1ccc(Oc2ccc(N)cc2)cc1,85.6% (active)
4,NC(=O)c1ccc(NC(=O)COC(=O)c2ccc([N+](=O)[O-])cc2)cc1,91.9% (active)
5,COc1ccc(C(=O)/C=C/Nc2ccccn2)cc1,73.9% (active)
6,CC1Cc2ccccc2N1C(=O)c1cc2sccc2n1Cc1ccccc1 (stereo unspecified),-33.3% (inactive)
7,COc1cccc2c1C(=O)c1c(O)c3c(c(O)c1C2=O)CC(O)(C(C)=NNC(=O)c1ccc(Cl)c(Cl)c1)CC3OC1CC(N)C(O)C(C)O1 (stereo unspecified),82.4% (active)
8,O=C(CN1C(=O)c2ccccc2S1(=O)=O)N1CCc2ccccc21,80% (active)
9,Cc1ccc(/C=N/NC(=O)COc2ccccc2-c2ccccc2)cc1,87.8% (active)
10,CN(CCO)c1ccc(/C=N/Nc2nncc3ccccc23)cc1,72.6% (active)
11,Cc1ccc(-c2cccc([C@H]3[C@@H]4C=CC[C@@H](C)[C@@H]4C(=O)N3Cc3ccccc3)c2)cc1,-13.7% (inactive)
12,OCC1(Cc2ccccc2)CCN(Cc2cc3ccccc3o2)CC1,-6.23% (inactive)
13,COC1C(O)C(C)OC(OC2CCC3(C=O)C(CCC4C3CCC3(C)C(C5=CC(=O)OC5)CCC43O)C2)C1O (stereo unspecified),91.9% (active)
14,CCCCNS(=O)(=O)CCNCc1ccccc1OC,-14.3% (inactive)
15,Cc1ccc(-c2cn3cc(C)ccc3n2)cc1,89.9% (active)
16,COc1cc(OC)cc(C(=O)N[C@H](C(=O)Nc2nc3ccccc3[nH]2)C(C)C)c1,44.9% (inactive)
17,CC(C)(C)C1CCc2c(sc3nc(SCC(N)=O)nc(N)c23)C1 (stereo unspecified),-25.3% (inactive)
18,C=CCn1c(C)cc(C2=NNC(=NCC)SC2)c1C,95.3% (active)
19,Cc1ccc2nc(-c3ccc(Br)cc3)cn2c1,40% (inactive)
20,C=CCOc1ccc(/C=C2\SC(=S)N(CCC(=O)O)C2=O)cc1,61.2% (active)
21,CCOc1cc(NS(=O)(=O)c2ccc(OC)cc2)c(OCC)cc1NC(C)=O,-19.5% (inactive)
22,COc1ccccc1N1CCN(C(=O)c2cc(=O)c3cc(C)cc(C)c3o2)CC1,91.6% (active)
23,COc1ccc(OC)c(Cc2cnc3nc(N)nc(N)c3c2C)c1,-3.64% (inactive)
24,CC(=O)OC1C2(CC3N4C(=O)C5(CO)SSC4(CC31O)C(=O)N5C)OC(C)C(C)(C)C2=O (stereo unspecified),98.2% (active)
25,COc1cc(SC)ccc1C(=O)Nc1nc(C)cs1,79% (active)
26,C/C(=N\NC(=O)c1cc2c(s1)CCC(C)C2)c1cccnc1 (stereo unspecified),-16.9% (inactive)

row,Compound,inhibition
1,O=C(C1=C[C@H](c2coc3ccccc3c2=O)C[C@H](OCc2ccc(CO)cc2)O1)N1CCN(Cc2ccccc2)CC1,-63.6% (inactive)
2,O=c1oc2ccccc2cc1-c1cn(-c2ccccc2)c(=S)[nH]1,86.9% (active)
3,Cc1cc(NC(=O)/C=C/C(=O)N(CC(=O)NC2CCCC2)c2ccc(F)cc2)no1,15.5% (inactive)
4,CN(NC(=O)c1ccccc1F)c1nc(C(F)(F)F)nc2ccccc12,86.4% (active)
5,CCC(C)Cn1c(O)cc2nn(-c3nc4ccccc4s3)c(=O)c-2c1C (stereo unspecified),89.8% (active)
6,O=C(NNC(=O)c1ccccc1O)c1ccccc1O,62.2% (active)
7,O=C(Nc1ccc2c(c1)OCCO2)C1CCCC1,33.2% (inactive)
8,CC(=O)c1ccc(Oc2cc(C)nc(-n3nc(C)cc3C)n2)cc1,83.7% (active)
9,COC(=O)Cc1[nH]n(-c2nc3ccccc3s2)c(=O)c1C(C)=Nc1ccc(OC)cc1,80.6% (active)
10,CN(c1ccc2nc3ccccc3c(=O)n2n1)C1CCCCC1,86.2% (active)
11,CSc1nc(-c2ccccc2)nc(C(Cl)Cl)n1,89.8% (active)
12,O=C1/C(=C\c2ccc([N+](=O)[O-])cc2)CS(=O)(=O)C/C1=C/c1ccc([N+](=O)[O-])cc1,85.3% (active)
13,Clc1ccc2nc(-c3ccccc3)nc(C(Cl)Cl)c2c1,89.1% (active)
14,O=C1[C@@H](c2ccccc2)[C@@H](c2ccccc2)N1c1cccnc1,-4.06% (inactive)
15,CCn1c(=O)c(=O)[nH]c2c(=O)oc3ccc(S(=O)(=O)Nc4ccc(OC)cc4)cc3c21,-6.15% (inactive)
16,Cc1cc(Nc2ccccc2)n(C(=O)c2ccc(N)cc2)n1,12% (inactive)
17,CCCOC(=O)c1[nH]c2c(c1C)C(=O)CC(c1cccs1)C2 (stereo unspecified),88.2% (active)
18,COc1cc([N+](=O)[O-])ccc1NC(=S)N1CCN(c2ccccn2)CC1,-10.7% (inactive)
19,Cc1ccc(S(=O)(=O)Nc2nc3ccccc3s2)cc1[N+](=O)[O-],79.1% (active)
20,COc1ccc(C2=Nn3c(nnc3-c3ccccc3OC)SC2)cc1OC1CCCC1,79.2% (active)
21,Nc1ccc(OCC(O)C[n+]2ccc(CCS(=O)(=O)[O-])cc2)cc1 (stereo unspecified),-71.6% (inactive)
22,CCC(C)(O)C(=O)OC1C(=O)OC2CC3C(C)=CC(=O)C(O)C3(C)C3C4(O)OCC23C1C(C)C4O (stereo unspecified),83% (active)
23,Oc1ccc(N2CCN(C(=S)NCc3ccccc3)CC2)cc1,-21.4% (inactive)
24,COc1ccc(C(=O)Nc2ccccc2C(=O)N/N=C/c2ccc(O)c(OC)c2)cc1,71.2% (active)
25,O=C(CSc1ncnc2sccc12)N1CCN(C(=O)c2cccs2)CC1,9.5% (inactive)
